{"source": "PubChem BioAssay (EPA / NIEHS)", "key": {"[1]": {"assay": "CEETOX_H295R_CORTISOL: CeeTox H295R High-throughput Steroidogenesis Assay for Cortisol (AID 2283438);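 further: cortisol secreted into medium quantified by LC-MS/MS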", "details": "actives raise or lower the signal", "how_it_was_run": "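Cortisol measured by HPLC-MS/MS after MTBE extraction of medium from H295R cells exposed 48 h to chemical (0.1% DMSO), following 48 h prestimulation with 10 uM forskolin. Viability assessed by MTT in the same wells.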"}, "[2]": {"assay": "CEETOX_H295R_DOC: CeeTox H295R High-throughput Steroidogenesis Assay for DOC (AID 2283439)", "details": "actives raise or lower the signal", "how_it_was_run": "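11-Deoxycorticosterone quantified in medium by MTBE extraction and HPLC-MS/MS after 48 h chemical exposure (0.1% DMSO) of forskolin-primed (10 uM, 48 h) H295R cells. Same-well MTT viability; data fitted bidirectionally against DMSO.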"}, "[3]": {"assay": "CEETOX_H295R_PROG: CeeTox H295R High-throughput Steroidogenesis Assay for Progesterone (PROG) (AID 2283442);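 on AC50: human H295R adrenal cells primed with 10 µM forskolin before dosing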", "details": "actives raise or lower the signal", "how_it_was_run": "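H295R adrenal cells prestimulated 48 h with 10 uM forskolin, then exposed 48 h to test chemical in 0.1% DMSO. Progesterone in medium quantified by HPLC-MS/MS after MTBE extraction; viability checked by MTT in same wells.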"}, "[4]": {"read-out": "Tumor necrosis factor receptor superfamily member 6 (Homo sapiens) (UniProt P25445)", "assay": "LTEA_HepaRG_FAS: Life Technologies and Expression Analysis (LTEA) Assay for Fas cell surface death receptor (FAS) using HepaRG (AID 2283447)", "details": "mRNA level, 48 h; actives raise or lower the signal", "how_it_was_run": "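FAS transcript level was measured by TaqMan qRT-PCR against three housekeeping genes after 48 h chemical exposure. Cells were HepaRG, 0.5% DMSO vehicle, with a top concentration of 100 uM and half-log dilutions over eight points, in duplicate.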"}, "[5]": {"read-out": "Fatty acid synthase (Homo sapiens) (UniProt P49327)", "assay": "LTEA_HepaRG_FASN: Life Technologies and Expression Analysis (LTEA) Assay for Fatty Acid Synthase (FASN) using HepaRG (AID 2283448);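 on AC50: differentiated human HepaRG liver cells in serum-free induction medium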", "details": "mRNA level, 48 h; actives raise or lower the signal", "how_it_was_run": "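FASN transcript measured by TaqMan qRT-PCR, normalised to three housekeeping genes, after 48 h chemical exposure of HepaRG cells. Eight-point half-log series from 100 uM in 0.5% DMSO, duplicates; gain or loss fitted against vehicle.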"}, "[6]": {"read-out": "Cyclin D2 (CCND2), CCND2 (gene 894)", "assay": "LTEA_HepaRG_CCND2: Life Technologies and Expression Analysis (LTEA) Assay for Cyclin D2 (CCND2) using HepaRG (AID 2283449)", "details": "mRNA level, 48 h; actives raise or lower the signal", "how_it_was_run": "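CCND2 transcript levels, quantified by qRT-PCR and normalised to three housekeeping genes, were fitted bidirectionally against 0.5% DMSO. HepaRG cultures were dosed 48 h in duplicate with an 8-point half-log series up to 100 uM.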"}, "[7]": {"read-out": "Cyclin D1 (CCND1), CCND1 (gene 595)", "assay": "LTEA_HepaRG_CCND1: Life Technologies and Expression Analysis (LTEA) Assay for Cyclin D1 (CCND1) using HepaRG (AID 2283451);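 on AC50: differentiated human HepaRG liver cells in serum-free induction medium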", "details": "mRNA level, 48 h; actives raise or lower the signal", "how_it_was_run": "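Differentiated HepaRG cells exposed 48 h in serum-free induction medium to eight half-log concentrations from 100 uM top, 0.5% DMSO, duplicates. CCND1 mRNA measured by Fluidigm TaqMan qRT-PCR, normalised to ACTB, GAPDH, POLR2A; bidirectional fit.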"}, "[8]": {"read-out": "catalase (CAT), CAT (gene 847)", "assay": "LTEA_HepaRG_CAT: Life Technologies and Expression Analysis (LTEA) Assay for catalase (CAT) using HepaRG (AID 2283452)", "details": "mRNA level, 48 h; actives raise or lower the signal", "how_it_was_run": "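Expression of CAT was quantified by TaqMan qRT-PCR with ACTB/GAPDH/POLR2A normalization after 48 h chemical exposure of HepaRG. Eight-point half-log series, top 100 uM, in 0.5% DMSO; gain or loss fitted against vehicle.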"}, "[9]": {"assay": "CEETOX_H295R_ESTRADIOL: CeeTox H295R High-throughput Steroidogenesis Assay for Estradiol (AID 2283440);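 further: estradiol secreted into medium quantified by LC-MS/MS after dansyl derivatisation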", "details": "actives raise or lower the signal", "how_it_was_run": "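H295R cells pre-stimulated 48 h with 10 uM forskolin, then exposed 48 h to chemical in 0.1% DMSO. Medium estradiol quantified by MTBE extraction, dansyl derivatisation and HPLC-MS/MS; bidirectional fit versus DMSO; MTT viability required >/=70%.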"}, "[10]": {"read-out": "Cyclin Dependent Kinase Inhibitor 1A (CDKN1A), CDKN1A (gene 1026)", "assay": "LTEA_HepaRG_CDKN1A: Life Technologies and Expression Analysis (LTEA) Assay for Cyclin Dependent Kinase Inhibitor 1A (CDKN1A) using HepaRG (AID 2283450)", "details": "mRNA level, 48 h; actives raise or lower the signal", "how_it_was_run": "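Differentiated HepaRG cells in serum-free induction medium, exposed 48 h in duplicate to eight half-log concentrations up to 100 uM in 0.5% DMSO. mRNA measured by TaqMan qRT-PCR, normalized to ACTB, GAPDH, POLR2A; bidirectional fit versus DMSO.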"}}, "note": "“And” between values parts separate entries of the source, which are not always exact repeats. Equal entries are not always repeated. Where a structure was tested more than once in an assay, its records may differ in their call. The source made the active and inactive calls. How the source made its calls: active means hit-call score of the fitted dose curve at least 0.9, where 1 is the maximum; inactive means score below 0.9.", "data": [{"compound": "S=C(S)NCCNC(=S)S.[Mn+2].[S-]C([S-])=NCCN=C([S-])[S-].[Zn+2]", "values": [{"measurement": "outcome", "setting": "[1]", "result": "inactive"}, {"measurement": "outcome", "setting": "[2]", "result": "inactive"}, {"measurement": "outcome", "setting": "[3]", "result": "inactive"}, {"measurement": "AC50", "setting": "[4]", "result": "1.63 µM (active)"}, {"measurement": "outcome", "setting": "[4]", "result": "inactive"}, {"measurement": "AC50", "setting": "[5]", "result": "1.14 µM (active) and 714 nM (active) and 1.11 µM (active)"}, {"measurement": "outcome", "setting": "[6]", "result": "inactive"}, {"measurement": "AC50", "setting": "[7]", "result": "0.187 µM (active)"}, {"measurement": "outcome", "setting": "[7]", "result": "inactive"}, {"measurement": "AC50", "setting": "[8]", "result": "881 nM (active) and 1.09 µM (active) and 1.05 µM (active)"}]}, {"compound": "CCOC(=O)c1ccc(O)cc1", "values": [{"measurement": "outcome", "setting": "[1]", "result": "inactive"}, {"measurement": "AC50", "setting": "[2]", "result": "37.7 µM (active)"}, {"measurement": "outcome", "setting": "[9]", "result": "inactive"}, {"measurement": "AC50", "setting": "[3]", "result": "36.5 µM (active)"}, {"measurement": "outcome", "setting": "[4]", "result": "inactive"}, {"measurement": "outcome", "setting": "[6]", "result": "inactive"}, {"measurement": "outcome", "setting": "[10]", "result": "inactive"}, {"measurement": "outcome", "setting": "[7]", "result": "inactive"}, {"measurement": "outcome", "setting": "[8]", "result": "inactive"}]}, {"compound": "c1ccc(Nc2ccccc2)cc1", "values": [{"measurement": "outcome", "setting": "[3]", "result": "inactive"}, {"measurement": "outcome", "setting": "[4]", "result": "inactive"}, {"measurement": "outcome", "setting": "[10]", "result": "inactive"}, {"measurement": "outcome", "setting": "[7]", "result": "inactive"}, {"measurement": "outcome", "setting": "[8]", "result": "inactive"}]}, {"compound": "Oc1ccc(C(c2ccc(O)cc2)C(Cl)(Cl)Cl)cc1", "values": [{"measurement": "AC50", "setting": "[1]", "result": "0.399 µM (active)"}, {"measurement": "AC50", "setting": "[2]", "result": "0.207 µM (active)"}, {"measurement": "AC50", "setting": "[3]", "result": "0.848 µM (active)"}, {"measurement": "outcome", "setting": "[4]", "result": "inactive"}, {"measurement": "outcome", "setting": "[6]", "result": "inactive"}, {"measurement": "outcome", "setting": "[10]", "result": "inactive"}, {"measurement": "AC50", "setting": "[7]", "result": "89.2 µM (active)"}, {"measurement": "AC50", "setting": "[8]", "result": "88.8 µM (active)"}]}, {"compound": "CCNc1nc(N)nc(Cl)n1", "values": [{"measurement": "outcome", "setting": "[3]", "result": "inactive"}, {"measurement": "outcome", "setting": "[4]", "result": "inactive"}, {"measurement": "outcome", "setting": "[6]", "result": "inactive"}, {"measurement": "outcome", "setting": "[7]", "result": "inactive"}, {"measurement": "outcome", "setting": "[8]", "result": "inactive"}]}, {"compound": "C[C@]12C[C@H](O)[C@H]3[C@@H](CCC4=CC(=O)CC[C@@]43C)[C@@H]1CC[C@@H]2C(=O)CO", "values": [{"measurement": "outcome", "setting": "[1]", "result": "inactive"}, {"measurement": "outcome", "setting": "[2]", "result": "inactive"}, {"measurement": "outcome", "setting": "[4]", "result": "inactive"}, {"measurement": "outcome", "setting": "[5]", "result": "inactive"}, {"measurement": "outcome", "setting": "[6]", "result": "inactive"}, {"measurement": "outcome", "setting": "[10]", "result": "inactive"}, {"measurement": "outcome", "setting": "[7]", "result": "inactive"}, {"measurement": "outcome", "setting": "[8]", "result": "inactive"}]}, {"compound": "Cc1nn(C)c(Oc2ccccc2)c1C=NOCc1ccc(C(=O)OC(C)(C)C)cc1", "values": [{"measurement": "AC50", "setting": "[4]", "result": "8.31 µM (active)"}, {"measurement": "AC50", "setting": "[10]", "result": "6.99 µM (active)"}, {"measurement": "AC50", "setting": "[7]", "result": "83.9 µM (active)"}, {"measurement": "AC50", "setting": "[8]", "result": "2.16 µM (active)"}]}, {"compound": "N#CSCSc1nc2ccccc2s1", "values": [{"measurement": "outcome", "setting": "[4]", "result": "inactive"}, {"measurement": "AC50", "setting": "[5]", "result": "68.3 µM (active)"}, {"measurement": "outcome", "setting": "[6]", "result": "inactive"}, {"measurement": "outcome", "setting": "[7]", "result": "inactive"}, {"measurement": "outcome", "setting": "[8]", "result": "inactive"}]}, {"compound": "COC(=O)c1ccc(I)cc1S(=O)(=O)NC(=O)Nc1nc(C)nc(OC)n1", "values": [{"measurement": "outcome", "setting": "[4]", "result": "inactive"}, {"measurement": "outcome", "setting": "[6]", "result": "inactive"}, {"measurement": "outcome", "setting": "[7]", "result": "inactive"}, {"measurement": "outcome", "setting": "[8]", "result": "inactive"}]}, {"compound": "CCOC(=O)NCCOc1ccc(Oc2ccccc2)cc1", "values": [{"measurement": "AC50", "setting": "[4]", "result": "85.4 µM (active)"}, {"measurement": "outcome", "setting": "[6]", "result": "inactive"}, {"measurement": "outcome", "setting": "[7]", "result": "inactive"}, {"measurement": "AC50", "setting": "[8]", "result": "89.3 µM (active)"}]}, {"compound": "CC(C)CCCCCCc1ccc(O)cc1", "values": [{"measurement": "outcome", "setting": "[4]", "result": "inactive"}, {"measurement": "outcome", "setting": "[6]", "result": "inactive"}, {"measurement": "outcome", "setting": "[7]", "result": "inactive"}, {"measurement": "outcome", "setting": "[8]", "result": "inactive"}]}, {"compound": "COc1c(Cl)ccc(Cl)c1C(=O)O", "values": [{"measurement": "outcome", "setting": "[6]", "result": "inactive"}, {"measurement": "outcome", "setting": "[7]", "result": "inactive"}, {"measurement": "outcome", "setting": "[8]", "result": "inactive"}]}, {"compound": "N[C@@H](Cc1cc(I)c(Oc2ccc(O)c(I)c2)c(I)c1)C(=O)O", "values": [{"measurement": "outcome", "setting": "[4]", "result": "inactive"}, {"measurement": "outcome", "setting": "[6]", "result": "inactive"}, {"measurement": "outcome", "setting": "[10]", "result": "inactive"}, {"measurement": "outcome", "setting": "[7]", "result": "inactive"}, {"measurement": "AC50", "setting": "[8]", "result": "7.94 µM (active)"}]}, {"compound": "CCCOC(=O)c1ccc(C(=O)OCCC)nc1", "values": [{"measurement": "outcome", "setting": "[4]", "result": "inactive"}, {"measurement": "outcome", "setting": "[6]", "result": "inactive"}, {"measurement": "outcome", "setting": "[10]", "result": "inactive"}, {"measurement": "outcome", "setting": "[7]", "result": "inactive"}, {"measurement": "outcome", "setting": "[8]", "result": "inactive"}]}]}
